In PubChem BioAssay AID504834 (National Center for Advancing Translational Sciences (NCATS), 2011):
Hit rate of the full screen: of about 320,000 compounds, about 22,000 (6.9%) were called active. About 27% were inconclusive and are not listed. Calls follow the shape of the dose curve; as a rule, active = well fitted inhibition curve with a large enough effect; inconclusive = small, poorly fitted or top-dose-only effect, or another doubt; inactive = no such curve, though single readings can be large or run the other way. Many of the other results were omitted from the sample, so actives are more common in it than they were.

Test: Primary qHTS for delayed death inhibitors of the malarial parasite plastid, 96 hour incubation
Conditions: P. falciparum luciferase reporter growth; series mostly up to 28.7 µM; activity change, negative = inhibition: at the top concentration
In short: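 P. falciparum expressing integrated firefly luciferase grown in erythrocytes (2% hematocrit, 0.05% parasitemia final) with compounds for 96 hours at 37 C, 5% CO2. Growth inhibition read as loss of luminescence after adding luciferase detection reagent.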
% is scaled to controls: 0 for no effect and ±100 for the full control effect; potency is read from the fitted curve at half-maximal effect.

Row | Compound | activity change, negative = inhibition | Potency
1 | CCN(CC(=O)Nc1c(F)cccc1F)C(=O)CN1c2cccc3cccc(c23)S1(=O)=O | -23.6% (inactive) | 
2 | COc1ccc(C(=O)NC(=S)N2CCNC(=O)C2CC(=O)OC(C)C)cc1 (stereo unspecified) | 4.17% (inactive) | 
3 | COCCNC(=O)c1ccc(S(=O)(=O)c2ccc(Cl)cc2)c(NC(C)=O)c1 | 25.4% (inactive) | 
4 | COc1c(O)ccc2c1CN1CCc3cc4c(cc3C1C2)OCO4 (stereo unspecified) |  | 3.29 µM (active)
5 | CC(=O)N/C(=C\c1ccc(F)cc1)C(=O)NC(Cc1ccccc1)C(=O)O (stereo unspecified) | -1.95% (inactive) | 
6 | Cc1c(Cl)cccc1NC(=O)[C@@]1(CC(=O)O)CC(/C=C/c2ccccc2)=NO1 | 12.7% (inactive) | 
7 | O=C(CSc1ncccn1)N1CCCC1 | 0.0556% (inactive) | 
8 | O=S(=O)(Nc1ccc2nc(N3CCOCC3)sc2c1)c1ccccc1 | 126% (inactive) | 
9 | CC(=O)O[C@H]1c2ccccc2-c2ccccc2[C@@H]1OC(C)=O | -23.2% (inactive) | 
10 | COc1cccc(/C=N/NC(=O)c2[nH]nc3c2CCc2ccccc2-3)c1O | 11.3% (inactive) | 
11 | CCOc1ccccc1NC(=O)COc1ccc(S(=O)(=O)N2CCCC2)cc1 |  | 8.28 µM (active)
12 | O=C(CSc1ncn[nH]1)Nc1nc(-c2cccc([N+](=O)[O-])c2)cs1 | 7.32% (inactive) | 
13 | COc1ccccc1N1CC(C(=O)Nc2nnc(SCC(=O)NC(C)C)s2)CC1=O (stereo unspecified) | 1.01% (inactive) | 
14 | CC(C)N(Cc1nnc(-c2ccc(Cl)cc2)o1)C(=O)C1=COCCO1 | -0.891% (inactive) | 
15 | COc1ccc(CN2C(=O)CN=C2Nc2ccc(C)cc2C)cc1 | -3.83% (inactive) | 
16 | Cc1ccc(OCCCCN2CCCCC2)c(Br)c1 | -19.8% (inactive) | 
17 | COc1ccccc1N1CCN(S(=O)(=O)c2ccc3c(c2)NC(=O)CS3)CC1 |  | 11.7 µM (active)
18 | CC1=C(C(N)=O)C(c2ccc(Br)cc2)n2ncnc2N1 (stereo unspecified) | 9.45% (inactive) | 
19 | O=C1CCC(C(=O)N2CCC(O)(c3ccccc3)CC2)CN1CCc1ccccc1 (stereo unspecified) | 31.1% (inactive) | 
20 | NC(N)=N/N=C/c1ccc(Cl)c([N+](=O)[O-])c1 |  | 11.7 µM (active)
21 | CCOc1ccc(-n2c(SCC(=O)OC)nc3sc4c(c3c2=O)CCN(C)C4)cc1 |  | 0.828 µM (active)
22 | O=C(Cn1c(=O)n(Cc2ccco2)c(=O)c2ccccc21)NCC1CCCO1 (stereo unspecified) | 81.7% (inactive) | 
23 | COc1cc(Nc2nc3ccc(Cl)cc3n3cnnc23)cc(OC)c1OC | 7.11% (inactive) | 
24 | COc1cc(C(=S)NC2CCCCC2)ccc1O |  | 4.15 µM (active)
25 | CCCCOC(=O)c1[nH]c(C)c(C(=O)OC)c1C | -31.2% (inactive) | 
26 | COC(=O)CN1C(=O)[C@H]2[C@@H](C3CC3)N3C(=O)CN(Cc4ccc(-c5ccccc5)cc4)C(=O)[C@@]3(Cc3ccccc3)[C@H]2C1=O | 40.9% (inactive) | 

Row | Compound | activity change, negative = inhibition | Potency
27 | CCCC1C(=O)N2C(N(C)C)=Nc3ccc(C)cc3N2C1=O (stereo unspecified) | 12.4% (inactive) | 
28 | Cc1ccc2c(C)c(C(=O)N(C)Cc3ccncn3)oc2c1C | 74.4% (inactive) | 
29 | O=C(O[C@H]1[C@H](Cc2ccccc2)NS(=O)(=O)[C@H]2C[C@@H]3C=C[C@]12O3)c1ccc([N+](=O)[O-])cc1 | -23.9% (inactive) | 
30 | Cc1ccc(S(=O)(=O)N(Cc2ccccc2)c2ccccn2)cc1[N+](=O)[O-] | -14.9% (inactive) | 
31 | O=C(NCCS(=O)(=O)NCc1ccc(Cl)cc1)c1ccccc1 | 46.1% (inactive) | 
32 | COc1cccc(/C=N/Nc2cc(C)nc(-c3ccccc3O)n2)c1O |  | 0.37 µM (active)
33 | COc1ccc(OC)c(NC(=S)N2CCc3ccccc3C2)c1 |  | 4.15 µM (active)
34 | Cc1cccc(NC(=S)NCCc2ccc(Cl)cc2)c1C | 0% (inactive) | 
35 | c1cc(-c2nn[nH]n2)ccc1CN1CCCCC1 | 14% (inactive) | 
36 | Cc1[nH]c2ccccc2c1C(=O)CN1CCCC(C)C1 (stereo unspecified) | -14.5% (inactive) | 
37 | CN1CCC(CN)(N2CCN(c3ccccc3)CC2)CC1 |  | 11.7 µM (active)
38 | O=S(=O)(Cc1nnnn1-c1ccc(Br)cc1)c1ccc(F)cc1 | 13.9% (inactive) | 
39 | COc1c(O)ccc2c1-c1c3c(cc4c1C(C2)N(C)CC4)OCO3 (stereo unspecified) | 5.04% (inactive) | 
40 | CC1CCN(C(=O)c2cc3nc(C4CC4)cc(C(F)(F)F)n3n2)CC1 | 9.96% (inactive) | 
41 | COc1ccc(NC(=S)N2CCC(NC(=O)c3cccc(F)c3)CC2)cc1 | 23.6% (inactive) | 
42 | Cc1cccc(C)c1NC(=O)CNC(=O)c1c(C)nn(-c2ccccc2)c1C | -4.55% (inactive) | 
43 | O=C(CNS(=O)(=O)c1ccc2ccccc2c1)Nc1ccc(F)c(F)c1F | 12.1% (inactive) | 
44 | CCCCc1nc(NCc2ccccc2)c(C#N)c2c1CCCC2 |  | 5.22 µM (active)
45 | Cc1csc(NC(=O)CSc2nc(=O)cc(N)n2-c2ccc(F)cc2)n1 | 21.5% (inactive) | 
46 | CN(Cc1ccccc1)C(=O)c1cccc(C(=O)N(C)Cc2ccccc2)c1 |  | 13.1 µM (active)
47 | CN(C)CCN(C(=O)CN1C(=O)c2ccccc2C1=O)c1nc2cc3c(cc2s1)OCCO3 | 50.3% (inactive) | 
48 | O=C(Oc1ccc(F)cc1)N1CCOCC1 | 56.1% (inactive) | 
49 | COCc1c(C(=O)N/N=C(\C)c2ccncc2)nnn1-c1nonc1N | -3.74% (inactive) | 
50 | CC(CN1CCC(n2nccc2NC(=O)C2CCCC2)CC1)c1ccccc1 (stereo unspecified) |  | 9.28 µM (active)
51 | CCCCOC(=O)CCCc1ccc([N+](=O)[O-])cc1[N+](=O)[O-] | 6.22% (inactive) | 
